Rows were chosen to be rich in hits. Some 2.5% of all compounds tested hit in one or more screens of this group.
LMP1 NFkB inh: Epstein-Barr LMP1 NF-kappaB reporter inhibition; inhibition, % at 12.5 µM; 0.69% of 350,000 active; AID 504558; LMP1-induced NF-kappaB luciferase reporter cells, luminescence; in the data active = inhibition above about 41%;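 also: 0% = neutral control wells and 100% = reference inhibitor control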
EWS-Fli block: inhibitors of EWS/Fli oncoprotein transcriptional activity | A673 NR0B1-luciferase reporter, viability-normalised | inhibition, % at 12.6 µM | 0.67% of 350,000 active | AID 651661;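 active = mean inhibition of at least 50% after viability correction, with every replicate also passing that limit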;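 also: firefly luciferase signal divided by Alamar Blue viability fluorescence both relative to DMSO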
TROY NFkB inh: TROY signaling inhibition; Q293 LMP1-TROYcd NF-kB luciferase reporter, 4 h; inhibition, % at 10 µM; 0.98% of 360,000 active; AID 1347056;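 active = compounds whose plate-normalised and pattern-corrected inhibition of the luciferase reporter signal at the single screening dose is 50% or more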
TWEAK Fn14 block: blocks TWEAK-Fn14 interaction in a reporter cell assay; inhibition, % at 10 µM; 2% of 360,000 active; TWEAK-stimulated Fn14 reporter cells, luciferase luminescence, 8 h; in the data active = inhibition above about 50%
LGR2 antag: blocks bursicon-induced cAMP signaling via Drosophila LGR2; AID 720647; inhibition, % at 9.99 µM; 0.35% of 380,000 active; HEK293 LGR2, CRE-luciferase, bursicon-stimulated, 4 h;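 active = drop in luminescence signal, shown as inhibition above about 50% in the replicate tests, limit read from the data, passing the limit was not always enough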;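 also: agonist challenge used bursicon conditioned medium at about half maximal strength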
DNA binding: DNA binding small molecules. AC35, µM (top dose mostly 68 µM), without a hit: top-dose activity change, negative = DNA binding. salmon sperm DNA acridine orange fluorescence polarization. shares compounds with EWS-Fli block. AID 720586. 2% of 640 active;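 active = fitted curve reaches a 35% signal fall AC35 below twice the sample's top valid tested dose, actives reach about 48 µM in these data; inactive = the rest, including activity in the rising direction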;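 also: lower polarization ratio signals compound binding to DNA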
The depositor's hits bear a star; · = not tested or not shown; [ ] = remark or other dose.

SMILES | LMP1 NFkB inh | EWS-Fli block | TROY NFkB inh | TWEAK Fn14 block | LGR2 antag | others
Cc1ccc(N2CCN(C(=O)c3[nH]c(C(F)(F)F)nc3-c3ccccc3)CC2)cc1 | · | -3 | -3 | 11 | -8
O=C(Cc1cccnc1)N1CC2(C1)[C@@H](c1ccccc1)[C@@H](CO)N2C(=O)C1CCCCC1 | · | 0 | · | · | 22
Clc1cccc(Cc2c(-c3ccco3)nc3ccc(Cl)cn23)c1 | · | -2 | -2 | 64* | 8
O=C(Nc1ccc(F)cc1)N1CCCCN2[C@@H](CO)[C@H](c3ccc(C4=CCCCC4)cc3)[C@@H]2C1 | · | 52* | · | · | -5 | DNA binding=0%
Cc1ccc(S(=O)(=O)Nc2ccc3c(c2)C(=O)N([C@@H](C)CO)C[C@@H](C)[C@H](CN(C)Cc2ccc(C(F)(F)F)cc2)OCCCC[C@H](C)O3)cc1 | · | 69* | · | · | 31 | DNA binding=-21%
COc1ccc(NC(=O)c2cc3ccccc3oc2=O)cc1 | 73* | 76* | 74* | 100* | 76* | DNA binding=-11%
COc1ccc2c3c([nH]c2c1)[C@@H](CO)N(C(=O)c1cccc(F)c1)CC31CN(C(=O)c2ccccc2)C1 | · | -6 | · | · | -24
N/C(=C\C(=O)c1cc(Cl)ccc1O)C(Cl)(Cl)Cl | -6 | 62* | 8 | 67* | -2 | DNA binding=-5%
Cc1ccc(Cl)cc1NC(=O)Cn1cc(C(F)(F)F)cc(Cl)c1=O | 6 | 76* | 0 | -4 | 12 | DNA binding=4%
COC(=O)c1cccc(NC(=O)NC(=O)c2ccccc2Cl)c1 | 37 | 86* | -17 | -14 | -2 | DNA binding=-13%
O=c1[nH]c(=O)n([C@H]2C[C@H](O)[C@@H](CO)O2)cc1F | 50* | 64* | -6 | -3 | 17 | DNA binding=-5%
Cc1cccc(Nc2nc(-c3c(C)nc4ccccn34)cs2)c1 | 21 | · | 41 | 66* | ·
COc1ccccc1C(=O)Nc1ccc2c(c1)nc(CCNC(C)=O)n2C | -7 | · | -25 | -12 | -17
Cc1ccc(-c2nc(N)sc2-c2ccccc2)cc1C | -59 | · | 53* | 86* | -7
O=C(CCCCl)Nc1nc(-c2ccc3c(c2)OCCO3)cs1 | -18 | 57* | 24 | 51* | -71 | DNA binding=-5%
Cc1cc(NC(=O)CSc2nnc(-c3ccccc3C)n2C)no1 | 2 | -1 | -5 | -8 | 9
C[C@@H]1CN([C@@H](C)CO)C(=O)c2cc(NC(=O)Nc3ccc(C(F)(F)F)cc3)ccc2O[C@@H]1CN(C)S(=O)(=O)c1ccc(F)cc1 | · | 1 | · | · | 3
COC(=O)C[C@H]1CC[C@H]2[C@@H](COc3ccc(NC(=O)Nc4cccc(Cl)c4)cc3C(=O)N2C)O1 | · | 60* | · | · | -6 | DNA binding=5%
O=C1/C(=C\c2ccncc2)CCc2ccccc21 | 8 | -6 | 15 | 31 | 21
CN=c1scc(-c2cccs2)n1/N=C/c1ccccc1O | 85* | 93* | 88* | 108* | 100* | DNA binding=-7%
COC(=O)C(CC#Cc1ccc2c(c1)[C@]1(C(=O)N2)[C@H](c2ccc(OCCO)cc2)N2[C@H](c3ccccc3)[C@H](c3ccccc3)OC(=O)[C@H]2[C@@H]1C(=O)N1CCN(c2ncccn2)CC1)C(=O)OC | · | 76* | · | · | · | DNA binding=3%
COc1ccc(S(=O)(=O)N[C@@H]2CC[C@H](CC(=O)NCCc3ccccc3)O[C@H]2CO)cc1 | · | -5 | · | · | 9
COc1cc(C(=O)OCC(=O)c2cc(C)n(CC3CCCO3)c2C)cc(OC)c1C (configuration not stated) | 1 | -16 | -5 | 18 | ·
COc1cccc(Sc2ccccc2/C=N/NC(N)=O)c1 | -3 | 54* | 11 | 0 | 8 | DNA binding=-14%
Nc1ccc(Oc2cccc(Oc3ccc(N)cc3)c2)cc1 | 37 | 78* | 60* | 82* | -15 | DNA binding=3%
SMILES | LMP1 NFkB inh | EWS-Fli block | TROY NFkB inh | TWEAK Fn14 block | LGR2 antag | others
COc1ccc(CN(C)C[C@@H]2OCCCC[C@@H](C)Oc3ccc(NC(=O)Nc4ccc(C(F)(F)F)cc4)cc3C(=O)N([C@H](C)CO)C[C@@H]2C)cc1 | · | -8 | · | · | ·
COc1ccc(N=C(NN)c2ccc3ccccc3n2)cc1 | 35 | 72* | 91* | 101* | · | DNA binding=-1%
COC(=O)C[C@@H]1CC[C@@H]2[C@H](COc3ccc(NC(=O)c4cc(C)on4)cc3C(=O)N2C)O1 | · | 60* | · | · | 10 | DNA binding=-15%
O=C(O)CSc1nnc(-c2ccccc2)c(-c2ccccc2)n1 | -6 | -3 | 6 | 27 | -20
Nc1c(C(=O)O)cnc2c(-c3ccc(Cl)cc3)cnn12 | -16 | -85 | 15 | 67* | 3
CCc1nnc(NC(=O)CN2CCN(Cc3cccc(Cl)c3)CC2)s1 | -5 | 11 | 1 | 0 | -18
COc1ccc2c3c(n(C)c2c1)[C@@H](CO)N(CC1CC1)CC31CN(S(=O)(=O)c2cccs2)C1 | · | -9 | · | · | 0
CC(C)CC#Cc1ccc2c(c1)O[C@H](CN(C)Cc1cccc(F)c1)[C@H](C)CN([C@@H](C)CO)S2(=O)=O | · | 25 | · | · | 13
COc1ccccc1NC(=O)NC1CC(=O)N(c2ccc3c(c2)OCCO3)C1 (configuration not stated) | -3 | 2 | -8 | 13 | 7
O=[N+]([O-])c1ccc(/C=N/Nc2nc(-c3ccccc3)c3cc(Br)ccc3n2)o1 | 17 | · | -20 | 35 | ·
COc1cc(C(=O)NCC(=O)Nc2c(C)cccc2C)ccc1OCc1ccccc1 | -4 | 5 | -27 | -5 | -11
Cc1ccc(S(=O)(=O)N(C)C[C@@H]2Oc3ccc(NC(=O)CCCCCC(=O)Nc4ccccc4N)cc3CC(=O)N([C@@H](C)CO)C[C@@H]2C)cc1 | · | 56* | · | · | -14 | DNA binding=-3%[56 µM]
CO[C@H]1CN(C)C(=O)c2ccc(NC(=O)NC(C)C)cc2OC[C@@H](C)N(C(=O)CC2CC2)C[C@H]1C | · | 4 | · | · | 4
Cc1ccsc1C(=O)OCC(=O)NCCC1=CCCCC1 | -20 | 65* | -51 | -19 | -30 | DNA binding=-5%
COC(=O)C[C@@H]1CC[C@H]2[C@H](COc3ccc(NC(=O)Nc4ccc(C#N)cc4)cc3C(=O)N2C)O1 | · | 87* | · | · | 18 | DNA binding=5%
O=C(NCC[C@H]1CC[C@H](NS(=O)(=O)c2cccc(Cl)c2)[C@H](CO)O1)c1cnccn1 | · | -4 | · | · | 13
CCN1CCN(c2cc(C)c3cc(NC(=S)N(C)Cc4ccccc4)ccc3n2)CC1 | -6 | 7 | -9 | -3 | -10
Cc1cc(C(=O)Nc2ccc3c(c2)C(=O)N(C)[C@@H]2CC[C@H](CC(=O)N[C@H](C)c4ccccc4)O[C@H]2CO3)no1 | · | 58* | · | · | 6 | DNA binding=-7%
CC(C)CC#Cc1cnc2c(c1)C(=O)N([C@@H](C)CO)C[C@@H](C)[C@@H](CN(C)C(=O)Cc1ccncc1)O2 | · | -13 | · | · | 2
Clc1nc(Nc2ccc(N3CCOCC3)cc2)c2ccccc2n1 | 15 | -3 | 1 | 14 | 23
Cc1ccc(C(=O)NCCCNC(=O)c2ccco2)cc1 | -3 | -3 | -5 | 0 | 9
C[C@H]1CCCCO[C@H](CN(C)Cc2ccc3c(c2)OCO3)[C@@H](C)CN([C@@H](C)CO)C(=O)c2cc(NS(=O)(=O)c3ccc(Cl)cc3)ccc2O1 | · | 18 | · | · | -15
CCCN(C)C[C@H]1OCCCC[C@H](C)Oc2ccc(NS(=O)(=O)c3ccc(C)cc3)cc2C(=O)N([C@@H](C)CO)C[C@@H]1C | · | · | · | · | -14
COc1ccc(NC(=O)N(C)C[C@@H]2OCCCC[C@H](C)Oc3ccc(NS(=O)(=O)c4cccs4)cc3C(=O)N([C@H](C)CO)C[C@H]2C)cc1 | · | -3 | · | · | -1
C[C@@H]1CN([C@@H](C)CO)C(=O)Cc2cc(N(C)C)ccc2O[C@@H]1CN(C)Cc1ccccc1 | · | 55* | · | · | 5 | DNA binding=-10%
